Potency, outcome and activity change, negative = inhibition data for 47 molecules are collected here from PubChem BioAssay (NCATS).

Test [1] is described as follows: qHTS assay for measurement of the activity of small molecule inhibitors on Zika virus induced Caspase-3 activity in human iPSC derived neural progenitor cells (hNPCs) (AID 1224857). Further: nearly all actives have a fitted effect of over 65% in size. A digest of the protocol: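 Pretreat hNPCs with compound 1 h; infect ZIKV 2 FFU/cell; 6 h 37 C, 5% CO2; Caspase-Glo 3/7, 30 min RT; luminescence; normalize to no-virus and virus-only wells.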
(In qHTS, concentration-response curves come from the screen itself.)

A short description of test [2]: qHTS assay for measurement of the activity of small molecule inhibitors on Zika virus induced Caspase-3 activity in human astrocytoma cells (AID 1224859). A digest of the protocol: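 Human SNB-19 astrocytoma cells in RPMI 1640 with 10% FBS receive compound one hour ahead of Zika virus at 2 FFU/cell. After 6 h infection, caspase-3/7 activity is detected by Caspase-Glo luminescence.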

Values without a mark were called inactive. Records with an inconclusive call do not appear. Where a call stands in place of a potency, no number is given. Active and inactive are the calls of the source. The call rests on the fitted dose curve; in most records, active means well fitted inhibition curve with a large enough effect; inconclusive means small, poorly fitted or top-dose-only effect; inactive means no such curve, though single readings can be large or run the other way. *1 amine or outer side, *2 acyl side, *3 side chain or, on linkers, in order; H or OH if unused. Where a SMILES comes first, the peptide text is derived from it. Bridges are numbered along the chain shown (N, C = ends). [ ]: non-standard residue; d: D form. The star is where a group is joined. ξ: configuration not given here. X10 = NC1=NCCC(C(N[*:1])C(=O)[*:2])N1; ΔAla(3-NHCONH2) = NC(=O)NC=C(N)C(=O)O; pGlu = O=C1CC[C@@H](C(=O)O)N1; ξβ3hOrn = NCCCC(N)CC(=O)*; Dap = NC[CH](N)C(=O)O

Take `O=C(OCCN1CCOCC1)c1cccnc1Nc1cccc(C(F)(F)F)c1`: the Potency entry in test [1] is “inactive”. For the same molecule, in test [2], the call was inactive.

Consider `O=C(O)C1CCC1`, for which the Potency result in test [1] was “inactive”. The result in test [2] was inactive.

As for `CCOc1ccccc1OCC1CNCCO1` (centres undefined), the Potency result in test [1] is “inactive”. Further, in test [2], the call was inactive.

In the case of `CC(C)(C)c1cc(C=O)cc(C(C)(C)C)c1O`, in test [1], the Potency entry was “inactive”. The outcome in test [2] was inactive.

For the molecule `O=c1[nH]sc2cc(Cl)ccc12`, the Potency result in test [1] was “inactive”. Besides, in test [2], the call was inactive.

For the molecule `Cc1cccc(C)c1NC(=O)c1ccc(N)cc1`, in test [1], the Potency result was “inactive”. The call in test [2] was inactive.

With `O=C1Nc2ccccc2C1(c1ccc(O)cc1)c1ccc(O)cc1`, the Potency result in test [1] was “inactive”. In addition, the call in test [2] was inactive.

On to `CC1CCCCN1CCCOC(=O)c1ccc(OC2CCCCC2)cc1` (centres undefined), for which, in test [1], the Potency result was “inactive”. The molecule was called inactive in test [2].

For the molecule `Nc1ccc([N+](=O)[O-])c(C(F)(F)F)c1`, the Potency entry in test [1] is “inactive”. The molecule was called inactive in test [2].

For `Oc1ccccc1-c1nnco1`, the Potency result in test [1] is “inactive”. For the same molecule, in test [2], the molecule was classed as inactive.

With `O=c1[nH]c2ccccc2c(=O)n1CCCl`, the Potency result in test [1] was “inactive”. Moreover, the result in test [2] was inactive.

For the molecule `CC(C)NC(=O)c1ccc(C=O)cc1`, the Potency result in test [1] is “inactive”. The molecule was called inactive in test [2].

As to `Cn1c(=O)c2c(ncn2CC(=O)O)n(C)c1=O`, the Potency entry in test [1] is “inactive”. In addition, the call in test [2] was inactive.

In the case of `Nc1ccc2c(c1)CN1C(=O)c3ccccc3C1=N2`, the Potency entry in test [1] was “inactive”. In addition, in test [2], the result was inactive.

For `CCNC(=O)[C@@H]1CCCN1C(=O)[C@H](CCCN=C(N)N)NC(=O)[C@H](CC(C)C)NC(=O)CNC(=O)[C@H](Cc1ccc(O)cc1)NC(=O)[C@H](CO)NC(=O)[C@H](Cc1c[nH]c2ccccc12)NC(=O)[C@H](Cc1cnc[nH]1)NC(=O)[C@@H]1CCC(=O)N1` ([pGlu]HWSYGLRP-NHEt), the Potency entry in test [1] is “inactive”. The outcome in test [2] was inactive.

Regarding `CC(=O)O[C@H]1CC[C@@]2(C)C(=CC[C@@H]3[C@@H]2CC[C@]2(C)C(C(C)=O)=CC[C@@H]32)C1`, the Potency result in test [1] was “inactive”. In addition, the molecule was called inactive in test [2].

As for `COCCc1ccccn1`, in test [1], the Potency result is “inactive”. The molecule was classed as inactive in test [2].

For `CCCC(=O)OCOC(=O)C1=C(C)NC(C)=C(C(=O)OC)C1c1cccc(Cl)c1Cl` (centres undefined), the Potency entry in test [1] is “inactive”. In addition, the molecule was called inactive in test [2].

Consider `CN(C)CCOC1=Cc2ccccc2Sc2ccc(Cl)cc21`, for which the Potency result in test [1] was “inactive”. For the same molecule, the molecule was classed as inactive in test [2].

In the case of `O=C(O)c1ccc(OCCN2CCCCC2)cc1`, the Potency result in test [1] is “inactive”. For the same molecule, the outcome in test [2] was inactive.

On to `CC(=O)Oc1ccc(C2(c3ccc(OC(C)=O)cc3)Oc3ccccc3NC2=O)cc1`, for which, in test [1], the Potency result was “inactive”. Further, in test [2], the result was inactive.

With `C[C@H](N)C(=O)N[C@@H](C)C(=O)NC1[C@H]2CN(c3nc4c(cc3F)c(=O)c(C(=O)O)cn4-c3ccc(F)cc3F)C[C@@H]12` (some centres undefined), the Potency result in test [1] is “inactive”. Besides, in test [2], the molecule was called inactive.

Consider `O=C(O)Cn1cnnn1`, for which the Potency result in test [1] is “inactive”. For the same molecule, the result in test [2] was inactive.

Consider `Cc1c(N)cccc1C(F)(F)F`, for which the Potency result in test [1] was “inactive”. Also, in test [2], the result was inactive.

Consider `CCCC(=O)O[C@]1(C(=O)CC)CC[C@H]2[C@@H]3CCC4=CC(=O)CC[C@]4(C)[C@H]3[C@@H](O)C[C@@]21C`, for which the Potency result in test [1] is “inactive”. The call in test [2] was inactive.

As to `Cc1onc(-c2ccccc2)c1C(=O)Cl`, the Potency entry in test [1] is “inactive”. Besides, the result in test [2] was inactive.

Take `C/C(=C(/OCCOc1ccc(Cl)cc1)c1ccc(Cl)cc1Cl)n1ccnc1`: in test [1], the Potency result is “inactive”. Moreover, in test [2], the molecule was classed as inactive.

Regarding `CC(=O)c1ccc(O)c(C(N)=O)c1`, in test [1], the Potency entry is “inactive”. Moreover, the result in test [2] was inactive.

Regarding `COC(=O)[C@H]1[C@H]2C[C@@H]3c4[nH]c5cc(OC)ccc5c4CCN3C[C@H]2C[C@@H](OC(=O)/C=C/c2ccc(O)c(OC)c2)[C@@H]1OC`, the Potency entry in test [1] was “inactive”. Further, the molecule was called inactive in test [2].

As to `NCCCC(N)CC(=O)NCC1NC(=O)C(CO)NC(=O)C(N)CNC(=O)C(C2CCN=C(N)N2)NC(=O)C(=CNC(N)=O)NC1=O` (stereo not drawn) (H-[Dap]S[Dap](ξβ3hOrn)[ΔAla(3-NHCONH2)][X10]; lactam 1-C; configuration not given here), the activity change, negative = inhibition in test [1] is 2.09% [at 0.568 µM]; in test [2] it was -8.34% [at 0.568 µM].

For `CCc1cccc2c(CCO)c[nH]c12`, the Potency result in test [1] was “inactive”. For the same molecule, in test [2], the call was inactive.

For `CCC(=O)Oc1ccc2c(c1)CC[C@@H]1[C@@H]2CC[C@@]2(C)[C@H]1C[C@@H](OC(=O)CC)[C@@H]2OC(=O)CC`, the Potency result in test [1] is “inactive”. Also, in test [2], the outcome was inactive.

On to `Cc1coc2ccccc2c1=O`, for which, in test [1], the Potency entry is “inactive”. The outcome in test [2] was inactive.

For `CCC(=O)O[C@H]1[C@H](O[C@@H]2[C@@H](C)[C@H](O[C@H]3C[C@@](C)(OC)[C@@H](O)[C@H](C)O3)[C@@H](C)C(=O)O[C@H](CC)[C@@](C)(O)[C@H](O)[C@@H](C)C(=O)[C@H](C)C[C@@]2(C)O)O[C@H](C)C[C@@H]1N(C)C`, the Potency result in test [1] was “inactive”. Further, the outcome in test [2] was inactive.

As for `CC(NC(CCc1ccccc1)C(=O)O)C(=O)N1C(=O)N(C)CC1C(=O)O` (centres undefined), the Potency entry in test [1] is “inactive”. For the same molecule, in test [2], the molecule was classed as inactive.

With `C/C(=C1\CCOC(=O)S1)N(C=O)Cc1cnc(C)nc1N`, the Potency entry in test [1] was “inactive”. Besides, in test [2], the call was inactive.

With `Cc1sccc1Br`, in test [1], the Potency result is “inactive”. Besides, the result in test [2] was inactive.

Turning to `Clc1ccc2c(c1)Nc1ccccc1S2`, in test [1], the Potency entry is “inactive”. For the same molecule, in test [2], the molecule was classed as inactive.

Regarding `C[C@@H]1C[C@H]2[C@@H]3CCC4=CC(=O)C=C[C@]4(C)[C@@]3(F)[C@@H](O)C[C@]2(C)[C@@]1(O)C(=O)COC(=O)c1ccncc1`, in test [1], the Potency entry was “inactive”. In addition, the molecule was called inactive in test [2].

As to `Nc1ncnc2c1ncn2Cc1c(F)cccc1Cl`, the Potency entry in test [1] was “inactive”. In addition, the call in test [2] was inactive.

For `CCOC(=O)Oc1ccc(CCNC(=O)[C@H](CCSC)NC(C)=O)cc1OC(=O)OCC`, in test [1], the Potency entry is “inactive”. For the same molecule, the call in test [2] was inactive.

Consider `O=C(O)c1cn(C2CC2)c2cc(Cl)c(F)cc2c1=O`, for which, in test [1], the Potency result was “inactive”. Moreover, the molecule was called inactive in test [2].

Turning to `CN1CCN(N)CC1`, in test [1], the Potency entry is “inactive”. Moreover, the molecule was classed as inactive in test [2].

As for `OC1(c2ccc(Cl)cc2)CCNCC1`, in test [1], the Potency result is “inactive”. Moreover, in test [2], the result was inactive.

In the case of `CCn1ccc(NS(=O)(=O)c2ccc(N)cc2)nc1=O`, the Potency result in test [1] was “inactive”. Moreover, the outcome in test [2] was inactive.

As for `Cc1oc(-c2ccccc2)nc1CCC(=O)c1ccc(CC2SC(=O)NC2=O)cc1` (centres undefined), the Potency result in test [1] is “inactive”. Besides, the result in test [2] was inactive.

On to `CNC(=O)c1c(I)c(NC(C)=O)c(I)c(C(=O)O)c1I`, for which, in test [1], the Potency entry is “inactive”. Moreover, in test [2], the call was inactive.
